In PubChem BioAssay AID463212 (Sanford-Burnham Center for Chemical Genomics, 2010):
Screen size: about 330,000 compounds; about 4,400 (1.3%) were called active.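 The calls were made as follows: active = growth inhibition of the mutant yeast at or above 50%; inactive = the rest.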 The list comes from a sample in which actives are over-represented; it also holds similar structures and randomly drawn compounds.

experiment: growth inhibition of tim23-1 ts yeast – luminescence, uHTS, primary screen (AID 463212);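 also: temperature-sensitive mutant grown at 25 °C; plate controls were DMSO-treated mutant yeast for no effect and medium wells lacking yeast for full effect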; conditions: S. cerevisiae tim23-1 growth, BacTiter-Glo luminescence, 24 h; at 20 µM; active compounds read high

inhibition, active:
COc1cc(/C=C2/C(=O)ON=C2C)ccc1OCc1ccccc1F 66.9%, Cc1cccc(Oc2c([N+](=O)[O-])c(=O)n(C)c3ccccc23)c1 56%, O=C(Nc1ccccc1)c1ccc2c(c1)OCCCO2 51%, COc1ccc(/C=C(\C#N)C(=O)ONC2=NCCCCC2)cc1 68.2%, COc1cc(SC)ccc1C(=O)Nc1nc(C)cs1 51.1%, O=c1c2ccccc2[nH]c(=S)n1CCN1CCC(=C(c2ccc(F)cc2)c2ccc(F)cc2)CC1 75.8%, CC1(C)C2CCC1(C)C(OC(=O)c1ccc(O)cc1)C2 (stereo not given) 70%, CCOc1ccccc1/C=c1\sc2nc(-c3ccco3)nn2c1=O 52.2%, O=C(/C=C/c1ccccc1)c1ccccc1O 55.8%, CCOc1ccc(C(c2c(C)[nH][nH]c2=O)c2c(C)[nH][nH]c2=O)cc1OCC 54.5%, C=C1CCC(N(O)c2cc(C)on2)C(=C)CCC2C1CC2(C)C (stereo not given) 55.5%

inhibition, inactive:
COc1ccc(-c2cc3ncccc3cn2)cc1 9.46%, O=C(OCc1cc2ccccc2[nH]c1=O)c1cccnc1 -4.57%, C/C(CC(=O)Nc1cccc(F)c1)=N\NC(=O)C(=O)NC1CCCCC1 18.3%, CC/C(=N\NC(=S)NC(C)C)c1ccc(OC(F)F)cc1 30.3%, Cc1cccc(C)c1NC(=O)CN(C)C(=O)CCC(=O)c1ccccc1 15%, CC1CN(C(=O)c2ccc([N+](=O)[O-])s2)CC(C)O1 (stereo not given) 13.9%, COC(=O)c1ccc2ccccc2c1OC1OC(CO)C(O)C(O)C1NC(C)=O (stereo not given) 2.47%, COc1ccc(C/C(N)=N/OC(=O)c2ccco2)cc1OC 2.63%, O=C(O)CN(Cc1ccco1)S(=O)(=O)c1ccc(F)cc1 -1.65%, CC(Oc1cccc(NC(=O)c2cccs2)c1)C(=O)c1ccccc1 (stereo not given) 34.3%, O=C(O)c1cc(S(=O)(=O)N2CCCCCC2)c(Cl)cc1Cl 8.13%, CSc1ccccc1NC(=O)COC(=O)CCCOc1ccc(C)cc1 -1.47%, O=C(N/N=C\c1ccc(-c2ccc(Cl)c(Cl)c2)o1)C(=O)N1CCCC1 -5.25%, O=C(CNC(=O)C1COc2ccccc2O1)N/N=C/c1cc(Br)c(O)c(Br)c1 (stereo not given) 12.1%, COC(C[C@H](O)CC(=O)[C@@H](C)OCc1ccccc1)OC 8.93%, COc1ccc(/C=C2/C(=O)OCc3cc(OC)c(OC)cc32)c(OC)c1 23.4%, COc1cc(/C=N/NC(=O)CNC(=O)c2ccncc2)ccc1OC(C)=O -0.262%, CCOc1ccccc1NC(=O)Cn1nnc(C(=O)NCc2cccs2)c1N 0.467%, CSc1ccccc1NC(=O)c1cc(C2CC2)on1 15.5%, CN(C)/C=C(/C(=O)c1ccccc1Cl)S(C)(=O)=O 8.01%, Cc1ccccc1OCC(=O)Nc1ccc2c(c1)ncn2C 20%, O=C(O)c1ccc(S(=O)(=O)N2CCC(Cc3ccccc3)CC2)cc1 -3.54%, O=C(CN(C(=O)c1csnn1)c1ccc(Br)cc1)NC1CCCC1 6.83%, C=CCOc1ccc(/C=C2/C(=O)ON=C2C)cc1OCC 22.6%, O=S(=O)(Nc1cccc(-n2cnnn2)c1)c1cnc(Cl)c(Cl)c1 -3.26%, O=C(COC(=O)c1ccc(Cl)nc1)NCc1ccc2c(c1)OCO2 6.05%, CCn1c(SCC(=O)Nc2cc(C)ccc2C)nnc1-c1cnccn1 5.06%, CCN1CCc2nc(NC(=O)c3cc(F)c(F)cc3Cl)sc2C1 4.64%, O=C(NC(=S)NC1CCSC1=O)c1ccccc1F (stereo not given) -11.9%, O=C(Nc1ccc(NC(=O)c2ccc3c(c2)OCO3)cc1)c1cccc(Cl)c1 1.12%, Cc1c(NC(=O)CCC2CCCCC2)cc(C(=O)N2CCOCC2)cc1[N+](=O)[O-] 7.43%, Cc1cc(C)cc(NC(=O)N2CCCCCCC2)c1 27.5%, CCCCn1c(=S)[nH]c2ccccc2c1=O 43.6%, Cc1cccc(NC(=O)c2ccc([N+](=O)[O-])o2)c1 7.53%, Cc1ccc(-c2cccc([C@H]3[C@@H]4C=CC[C@@H](C)[C@@H]4C(=O)N3Cc3ccccc3)c2)cc1 36.6%, O=C(Nc1ccc(S(=O)(=O)Nc2ccccn2)cc1)c1ccccc1 -13.7%, CC(=O)Nc1ccc(Nc2cc(C)nc(Nc3ccc(NC(C)=O)cc3)n2)cc1 8.84%, O=C(Nc1ccc(N2CCOCC2)cc1)c1ccc2c(c1)OCO2 10.9%, CC(CC(=O)N1CCN(c2ccccc2)CC1)S(=O)(=O)c1ccc2c(c1)NC(=O)CS2 (stereo not given) -6.88%, NC(=O)c1ccsc1NC(=O)c1ccco1 6.25%, Cc1ccsc1C1C(C#N)=C(N)OC2=C1C(=O)CC(C)(C)C2 (stereo not given) 15.8%, Cc1cccc(N2C(=O)SC(SC(=Nc3ccccc3)Nc3ccccc3)C2=O)c1 (stereo not given) 49.6%, CC(=O)n1c(C=Nc2ccccc2)c(O)c2ccccc21 10.8%, Cc1ccc(/C=N/NC(=O)CN2CCN(Cc3ccccc3)CC2)s1 0.916%, COc1ccc(C(=O)CCC(=O)Nc2ccc(Cl)cc2)cc1 12.1%, O=S(=O)(c1ccccc1)c1nc(Cc2ccccc2)oc1N1CCOCC1 7.56%, CC1(c2ccccc2)CC(C)(C)N(C(=O)c2cc([N+](=O)[O-])cc([N+](=O)[O-])c2)c2ccccc21 (stereo not given) 4.81%, CC1Cn2c(nnc2-c2cccs2)S1 (stereo not given) 3.29%, O=C(c1cc(-c2ccc(O)cc2)on1)N1CCOCC1 12.7%
